# Assay outcomes: PubChem BioAssay, National Center for Advancing Translational Sciences (NCATS)
# Sampled rows, rich in hits. Any-hit rate of the full collection: about 1.2%.
# CCT modulator – High-Throughput Screening for Modulators of Cytosolic Chaperonin Activity; purified chaperonin ATPase assay, HTRF ADP detection, 30 min; activity change, % (test concentration not listed), hits read low; hit rate 0.3% among 360,000; in the data active = activity change below about -30%
#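 ATPase activity: ADP formed was measured by HTRF Transcreener (665/615 nm ratio) after 30 min at 37 deg C with 10 uM ATP. Compounds screened at one 76 uM concentration against 40 or 20 nM TRiC in Tris pH 7.4/KCl/MgCl2/DTT buffer.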
# pAkt inh – HTS Assay for Inhibitors of Akt Phophorylation: Primary Screen; activity change, % for hits at 50 µM; hit rate 0.32% among 360,000; Neuro2A IGF-stimulated pAkt S473 HTRF, 20 min; stronger effect = lower value; in the data active = activity change below about -80%; inconclusive = mostly about -51% to -80%
#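 Single-point screen (50 µM final compound) in Neuro2A cells stimulated 20 min with 6 nM IGF at 37 deg C. After lysis, Ser473-phosphorylated Akt read by HTRF (ex 330 nm, em 615/665 nm) as the 665/615 ratio.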
# CtBP-E1A blk – qHTS Assay for Inhibitors of the CtBP/E1A Interaction. CtBP / adenovirus E1A interaction (AlphaScreen). AlphaScreen GST-E1A/His-CtBP binding, 1536-well; stronger effect = lower value. activity change, % (concentration not given with the values). hit rate 0.49% among 340,000. AID 651724, 2012
#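 Homogeneous bead-based format: GST-tagged E1A captured on glutathione donor beads, His-tagged CtBP on nickel acceptor beads; compounds precede bead addition by 2 h at 37 °C.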
# Six1-Eya2 blk – qHTS Assay for Inhibitors of the Six1/Eya2 Interaction. AlphaScreen GST-Six1/His-Eya2 binding, biochemical; stronger effect = lower value. activity change, % (concentration not given with the values). hit rate 0.56% among 360,000
# Target sequence (O00167 whole entry, looked up): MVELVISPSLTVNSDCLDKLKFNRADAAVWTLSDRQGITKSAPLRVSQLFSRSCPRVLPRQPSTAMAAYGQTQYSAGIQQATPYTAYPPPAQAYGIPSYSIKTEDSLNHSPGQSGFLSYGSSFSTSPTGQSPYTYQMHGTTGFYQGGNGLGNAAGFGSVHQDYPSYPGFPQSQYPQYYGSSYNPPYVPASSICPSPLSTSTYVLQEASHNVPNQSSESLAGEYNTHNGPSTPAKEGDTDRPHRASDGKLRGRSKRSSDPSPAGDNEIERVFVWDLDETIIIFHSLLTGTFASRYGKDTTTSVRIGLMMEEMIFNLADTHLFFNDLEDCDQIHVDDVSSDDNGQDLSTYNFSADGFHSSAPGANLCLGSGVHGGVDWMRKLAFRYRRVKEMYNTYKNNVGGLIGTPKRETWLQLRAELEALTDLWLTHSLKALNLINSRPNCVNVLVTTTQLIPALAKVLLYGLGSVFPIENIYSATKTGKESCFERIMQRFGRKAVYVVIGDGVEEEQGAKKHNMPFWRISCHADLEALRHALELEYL
# Target sequence (Q15475 whole entry, looked up): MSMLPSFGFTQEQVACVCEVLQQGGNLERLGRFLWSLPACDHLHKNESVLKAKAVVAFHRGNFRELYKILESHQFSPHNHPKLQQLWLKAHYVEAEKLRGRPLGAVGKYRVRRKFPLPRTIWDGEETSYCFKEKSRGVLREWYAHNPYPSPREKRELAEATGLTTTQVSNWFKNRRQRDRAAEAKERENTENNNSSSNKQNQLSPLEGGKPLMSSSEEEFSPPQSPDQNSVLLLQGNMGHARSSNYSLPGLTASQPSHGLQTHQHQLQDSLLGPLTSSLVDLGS
#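 Compounds are tested against tagged Six1 and Eya2 proteins bridged by glutathione donor and nickel acceptor beads; after a one-hour incubation at 37 °C without light, AlphaScreen emission is recorded.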
# Active calls of the source: *; i = inactive; ? = inconclusive; nt = no result given; ! = not active in a repeat. Cut-off read from the data, not from the text of the source, unless noted: active = activity change below about -65%; inconclusive = mostly about -30% to -63%; inactive = weaker than that. % is set by controls: 0 for no effect and ±100 for the full control effect.
SMILES,CCT modulator,pAkt inh,CtBP-E1A blk,Six1-Eya2 blk
Nc1nc2ccc(C(=O)NCCOC(=O)C3CCCCC3)cc2s1,-7,i,nt,-77*
CN(C=O)c1ccc(CSc2ccccc2)cc1,-2,i,-13,-9
O=C(COc1ccccc1)Nc1ccc(-c2ccc(N3CCOCC3)nn2)cc1,-137*,i,11,-22
COc1cccc(/C=N/Nc2nccnc2Cl)c1O,-1,i,-93*,-79*
Cc1nonc1C1CCCN1C(=O)c1cc(COc2ccc(F)cc2Cl)on1 (stereo not given),0,i,nt,-1
CC(C)(C)c1ccc(OCCNC(=O)c2ncn[nH]2)cc1,1,i,-66*,-67*
CCN(CC)C(=O)c1sc2nc(-c3ccccn3)[nH]c(=O)c2c1C,-1,i,-88*,-90*
Cc1ccc(S(=O)(=O)NC(=O)NN2CC3CCCC3C2)cc1 (stereo not given),-44*,i,6,2
COc1ccc(N2CCN(CC(=O)Nc3nc4c(s3)CC(C)CC4)CC2)cc1 (stereo not given),1,-120%*,?,?
CCCN1CCC(NC(=O)CCc2nnc(-c3ccccc3)o2)CC1,-70*,i,9,5
Cc1[nH]n2c(=O)c3c(nc2c1-c1cccc2ccccc12)CCC3,-1,-114%*,3,-7
CCCCn1c(N)c(N(CCOC)C(=O)CSc2nnc(C)n2-c2ccc(OC)cc2)c(=O)[nH]c1=O,2,i,-1,1
O=C(CNS(=O)(=O)c1ccc([N+](=O)[O-])cc1)N/N=C\c1ccc(O)cc1,-9,i,nt,1
O=C(Cn1c(=O)oc2ccccc21)NCC1COc2ccccc2O1 (stereo not given),1,i,7,3
Cc1ccc(S(=O)(=O)N2CCN(C(C(=O)Nc3ccc(F)cc3)c3ccccc3)CC2)cc1 (stereo not given),-1,i,-8,2
Cc1nc2ccc3nc(NC(=O)c4ccc(S(=O)(=O)N5CCOCC5)cc4)sc3c2s1,-1,-100%*,-1,2
COc1ccc(-c2nc3ccccc3c(=O)o2)cc1OC,0,-119%*,?,-28
CCN(CC)c1ccc(/C=N/n2nnnc2N)c(O)c1,-2,i,-1,5
O=C(O)c1c(Cl)c(Cl)c(Cl)c(Cl)c1C(=O)OCC1CCCO1 (stereo not given),-2,i,1,-1
Cc1nn(C2CCS(=O)(=O)C2)c(C)c1C=O (stereo not given),-36*,i,11,17
C=CCc1cc(/C=C2/NC(=O)N(CC(=O)OC)C2=O)cc(OC)c1O,0,i,-3,-7
Cn1c(N/N=C/c2ccccc2)nc2sc3c(c2c1=O)CCC3,-20,i,?,-71*
CC(=O)Nc1ccc(OCC(O)Cn2cnc3ccccc32)cc1 (stereo not given),-1,i,3,3
COc1ccc(OC)c(CN2CCN(C(=O)c3cccc(S(=O)(=O)N(C)c4ccccc4)c3)CC2)c1,1,i,-6,3
CSCCC(NS(=O)(=O)c1ccccc1F)C(=O)NCc1ccncc1 (stereo not given),0,i,4,0
SMILES,CCT modulator,pAkt inh,CtBP-E1A blk,Six1-Eya2 blk
COc1ccc(-c2noc(-c3ccccc3C(=O)NCc3ccco3)n2)cc1,0,-110%*,-6,-6
CC1(C(=O)Nc2cccc(C#N)c2)CCN1C(=O)C/C=C/c1ccccc1 (stereo not given),-2,i,3,-4
CC(=O)N1CCN(S(=O)(=O)c2cccc(C(=O)N(Cc3ccccc3)c3cccc(C)c3)c2)CC1,-3,i,0,4
C=CCOc1ccc(/C=N/NC(=O)CC(=O)NC2CCCCC2)cc1,0,i,0,0
CC(=NNC(=S)N1CCN(c2ccccn2)CC1)c1nccs1,-4,i,-94*,-91*
CCC(C)[C@H]1COCCS(=O)(=O)N1Cc1ccccc1 (stereo not given in full),0,i,1,19
O=c1oc2ccccc2c(O)c1Sc1c(O)c2ccccc2oc1=O,-3,i,-83*,-74*
CCOP(=O)(c1c(F)c(F)c(F)c(F)c1F)C(O)c1ccccc1 (stereo not given),-13,-116%*,10,-9
CN1CCN(S(=O)(=O)c2ccc([N+](=O)[O-])cc2)CC1,0,i,-4,9
CCOC(=O)C1CCN(C(=O)c2oc3ccc(S(=O)(=O)N4CC(C)CC(C)C4)cc3c2C)CC1 (stereo not given),1,-82%*,2,-10
CCOc1cc(/C=N/Nc2ncc(C)c(=O)[nH]2)ccc1O,2,i,-81*,?
CCN(CC)S(=O)(=O)c1ccc(N/N=C/c2ccc(O)cc2O)nc1,-2,i,-95*,-94*
C/C(=N\NC(=O)C1CCCN(S(=O)(=O)c2ccccc2)C1)c1ccccn1 (stereo not given),1,i,-90*,-86*
COc1ccc(N2C(=O)C(Cl)=C(N(CCO)Cc3ccccc3)C2=O)cc1,-1,-112%*,-1,-7
Cc1ccc(C)c(S(=O)(=O)N2CCNCC2)c1,-34*,i,?,-2
CCN1/C(=C/c2cc[n+](CCCS(=O)(=O)[O-])c3ccccc23)Sc2ccccc21,-2,i,-12,0
Cc1nc(N)sc1-c1csc(Nc2ccccc2)n1,0,i,?,?
COc1ccc(C#Cc2cnc3c(c2)C(=O)N([C@H](C)CO)C[C@@H](C)[C@H](CN(C)C(=O)CN(C)C)O3)cc1,-2,i,1,2
COc1ccc(-c2nc(-c3ccccc3)c(-c3cccs3)[nH]2)cc1OC,3,i,7,?
CN(CC(=O)Nc1ccc(Cl)c(C(F)(F)F)c1)C(=O)c1ccc2c(c1)OCCO2,-81*,i,6,-8
O=C(CSc1nc2sc3c(c2c(=O)n1-c1ccccc1)CCCC3)N/N=C/c1ccc(C(=O)O)cc1,0,i,27,16
O=C(NCC1CCCO1)c1ccc(COc2ccccc2Br)cc1 (stereo not given),-4,i,3,0
Cc1cc(C)c(Nc2cc(S(=O)(=O)O)c(N)c3c2C(=O)c2ccccc2C3=O)c(C)c1,-1,i,-88*!,-68*
CC(Oc1cc(F)ccc1[N+](=O)[O-])C(=O)N(C)CC(=O)Nc1ccccc1C(F)(F)F (stereo not given),-4,i,0,-9
COc1ccc(NS(=O)(=O)c2ccc(C)c(C(=O)O)c2)cc1,-2,i,-5,1
SMILES,CCT modulator,pAkt inh,CtBP-E1A blk,Six1-Eya2 blk
Nc1ncnc2c1ncn2CCOc1ccccc1,-31*,i,-6,11
CCCCOc1ccc(C(=O)NNC(=O)C2C3C=CC(C3)C2C(=O)O)cc1 (stereo not given),2,i,-11,17
Cc1nnc2sc(SCC(=O)Nc3ccc(Br)cc3)nn2c1=O,0,i,15,-87*
NC(=O)CSc1nnc(NC(=O)c2ccc(S(=O)(=O)N3CCOCC3)cc2)s1,-58*,i,-1,3
CCCCS/C(N)=N/N=C/c1ccccc1O,-2,-111%*,-6,-3
Cc1ccc2c(c1)/C(=N/O)CCS2,1,-113%*,1,-4
CC1(CC(=O)N/N=C/c2cc([N+](=O)[O-])c(O)cc2O)OCCO1,0,i,nt,-89*
COc1ccc(S(=O)(=O)N2CCCCC2)cc1NC(=O)CCNC(=O)c1ccco1,1,i,0,23
NC(=S)N/N=C/c1ccccc1[N+](=O)[O-],1,i,2,2
